# D1 ag – activates the human D1 dopamine receptor. P21728. HEK293 T-REx D1 cells, calcium flux, agonist mode. activation, % at 2 µM. 360,000 tested, 1% active. AID 504660
#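 Tetracycline-induced HEK293 TREx D1 cells, force-coupled to calcium signalling, were dye-loaded with a no-wash calcium kit. Compound was pin-added after a 10 s baseline. Fluorescence was read kinetically at 1 cycle/s for 180 s, with calcium rises flagged as agonism.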
# TRHR PAM – allosterically enhances the human TRH receptor. P34981. TRHR cells, fluo-8 calcium fluorescence, EC20 TRH enhancement. enhancement, % at 2 µM. 360,000 tested, 0.66% active. AID 493056; in the data active = enhancement above about 30%
# Target sequence (P34981 whole entry, looked up): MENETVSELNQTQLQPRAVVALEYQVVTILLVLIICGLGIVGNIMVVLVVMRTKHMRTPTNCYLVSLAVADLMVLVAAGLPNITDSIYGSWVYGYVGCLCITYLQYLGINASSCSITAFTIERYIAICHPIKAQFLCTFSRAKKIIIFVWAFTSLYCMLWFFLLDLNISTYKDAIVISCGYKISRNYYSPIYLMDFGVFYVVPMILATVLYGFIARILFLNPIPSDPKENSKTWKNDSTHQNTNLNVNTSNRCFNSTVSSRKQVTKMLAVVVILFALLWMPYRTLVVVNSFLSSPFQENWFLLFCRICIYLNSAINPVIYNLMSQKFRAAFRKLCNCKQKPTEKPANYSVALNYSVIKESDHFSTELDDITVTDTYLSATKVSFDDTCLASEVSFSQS
#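 TRHR-expressing cells loaded with fluo-8 calcium dye were read kinetically (ex 480/em 530) during compound addition, then stimulated with an EC20 of TRH (10 nM final). Enhancement of the Gq-mediated intracellular calcium response was scored.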
# D1 PAM – enhances dopamine response at the human D1 receptor | 360,000 tested, 0.036% active | P21728 | HEK293 TREx D1 cells, calcium flux, dopamine EC20 potentiation | potentiation, % at 10 µM | AID 504651; in the data active = potentiation above about 30%
# Glioma ERSR ind – induces the endoplasmic reticulum stress response in human glioma cells. Potency, µM, actives largely listed as activators. U87-MG GRP78 promoter luciferase reporter, 16 h. AID 602332. 420,000 tested, 0.02% active; active = well fitted activation curve with a large enough effect; also: series mostly up to about 76 µM; nearly all actives have a fitted effect of over 35% in size
#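 Stably transfected U87-MG glioma cells carrying a GRP78-based luciferase sensor; 16 h compound incubation. Luminescence end-point read 10 min after Bright-Glo addition at room temperature.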
# D1 antag – antagonists of human D1 dopamine receptor | 360,000 tested, 3.2% active | HEK293 TREx D1 cells, calcium flux, dopamine EC80; stronger effect = lower value | AID 504652 | activity change, negative = inhibition, % at 10 µM; in the data active = activity change below about -30%
#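 Allosteric or orthosteric antagonism assessed as attenuation of the calcium response to EC80 dopamine, added 180 s after compound, in induced HEK293 Trex D1 cells loaded with no-wash calcium dye.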
# TRHR agonist – activates the human TRH receptor; P34981; TRHR cells, calcium flux fluo-8, FDSS agonist mode; activation, % at 2 µM; 360,000 tested, 0.18% active
#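 Read-out: compound-evoked intracellular calcium rise in TRHR cells, fluo-8 dye, kinetic FDSS fluorescence at 1 s/cycle following a 10-cycle baseline. Cells cultured overnight before dye loading (30 min–1.5 h, RT).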
# Hits are given with their value; - = inactive; . = no result given; ! = not active in a repeat. Shown are actives, neighbours in structure and some others; about 4% of the full set was active somewhere. Rule as the data show it, unless noted: active = activation above about 30%; inactive = the rest.
SMILES,D1 ag,TRHR PAM,D1 PAM,Glioma ERSR ind,D1 antag,TRHR agonist
CCC(C)NC(=O)C1CCC(CNS(=O)(=O)c2ccc3c(c2)CC(C)N3C(=O)C2CC2)CC1 (stereo not given),-,-,-,-,-,-
Cc1ccc(NC2=CC(=O)C(=O)c3ccccc32)cc1,-,-,-,-,-,-
Cc1ccc(NC2=CC(=O)CC(C)(C)C2)cc1F,-,-,-,-,-,-
O=C(O/N=C1/CCCc2occc21)c1ccc(Cl)cc1Cl,-,-,-,-,-33,-
COc1ccccc1-c1nn2c(-c3cc(C)[nH]n3)nnc2s1,.,.,.,-,.,.
CC1(C)CC(=O)C(C(c2ccc(F)cc2)C2C(=O)CC(C)(C)CC2=O)C(=O)C1,-,-,-,-,-,-
CCOC(=O)c1oc2ccc(S(=O)(=O)n3nc(-c4ccccc4)cc3N)cc2c1C,-,-,-,-,-34,-
CCn1c(CNC(=O)C23CC4CC(CC(C4)C2)C3)nnc1SCC(=O)Nc1ccc(C)cc1,-,-,-,-,-,-
CN(C)S(=O)(=O)c1ccc(Cl)c(NC(=O)CN2C(=O)NC3(CCCC3)C2=O)c1,-,-,-,-,-,-
O=C(Cc1ccc(Oc2ccccc2)cc1)NO,.,.,.,-,.,.
O=S(=O)(c1ccccc1)c1cnc(-c2ccccc2)nc1N1CCCCC1,-,-,-,-,-,-
O=C(NCC1CCCO1)c1ccc(S(=O)(=O)Nc2ccccc2F)cc1 (stereo not given),-,-,-,-,-38,-
C1CCC(Nc2nc3nonc3nc2N2CCSCC2)C1,-,31.7,-,-,-,-
CCOc1ccc2noc3c2c1C(=O)c1ccccc1-3,97.7,-,-,-,-,45.9
Cc1ccc(OCC(O)CN2CCC(Cc3ccccc3)CC2)c(C)c1 (stereo not given),-,-,-,-,-,-
Cn1c(=O)c(=O)n(C)c2cc(S(=O)(=O)N3CCCC3C(=O)Nc3cccc(F)c3)ccc21 (stereo not given),-,-,-,-,-,-
CCc1ccc(C2CC(=O)c3c([nH]c(C(=O)OC4CCCC4)c3C)C2)cc1 (stereo not given),-,-,-,-,-,-
COc1cc(C(=O)NCC(=O)N/N=C/c2ccccn2)cc(OC)c1OC,-,35,-,-,-,-
COc1cccc(NS(=O)(=O)c2c(C)nc3sccn3c2=O)c1,-,-,-,-,-42.6,-
CC(C)c1nnc(N2C(=O)C(O)=C(C(=O)c3cccs3)C2c2ccccc2)s1 (stereo not given),270,-,-,-,.,169
CC(=O)c1ccc(NC(=O)/C=C/c2ccc(C)o2)cc1,-,-,-,-,-,-
COc1ccc(C2C(C(=O)c3cccs3)=C(O)C(=O)N2c2nncs2)cc1 (stereo not given),67,-,-,-,-,36
COc1ccc(OC)c(CNc2ccc3c(c2)CCC3)c1,-,35,-,-,-,-
CCN(CC)CC(=O)NCC1(c2ccccc2)CCCC1,-,-,-,-,-,-
CCOc1cc(C)c(C(C)C)cc1S(=O)(=O)n1cnc(C)c1,-,-,-,-,-31,-
SMILES,D1 ag,TRHR PAM,D1 PAM,Glioma ERSR ind,D1 antag,TRHR agonist
CN(C)CCCC1(c2ccc(F)cc2)OCc2cc(C#N)ccc21 (stereo not given),-,-,-,-,-52!,-
Cc1cc(NC2CCCCC2)nc(NCc2ccccc2)n1,54.9,-,-,-,-,-
CC1(C)S[C@@H]2C(C(=O)O)NC(=O)N2C1C(=O)O (stereo not given in full),.,.,.,-,.,.
O=C(COC(=O)CNS(=O)(=O)c1ccc(Br)cc1Cl)NCCc1ccccc1,-,-,-,-,-34,-
CCOC(=O)N1CCN(c2c(N3CCN(c4ccccc4OC)CC3)c(=O)c2=O)CC1,-,-,-,-,-32.6,-
CCOC(=O)N1CCN(C(=S)NC2CCCC2)CC1,-,33,-,-,-,-
COc1ccc(CC(=O)OCC(=O)N2CCCc3ccccc32)cc1,-,-,-,-,-41,-
C/C(=C\C=C(C#N)C#N)c1cc(C#N)c(N)o1,62.7,-,-,-,-,-
Cc1oc(-c2cccc(Cl)c2)nc1CN1CCCC(C(=O)NCc2ccco2)C1 (stereo not given),-,-,-,-,-41,-
Cc1ccc(OCCNC(=O)CNC(=O)Cc2cccc3ccccc23)cc1,.,.,.,-,.,.
CSc1cccc(CN2CCC(CCC(=O)NC3CC3)CC2)c1,-,-,-,-,-49.5,-
COc1cc(C)ccc1OCc1cc(C(=O)N2CCN(C3CCCCC3)CC2)no1,-,-,-,-,-,-
CC1CCN(C(=O)c2cc(-c3ccc4c(c3)OCO4)on2)CC1,-,-,-,-,-33,-
Oc1ccccc1C(=S)N1CCN(c2cccc(Cl)c2)CC1,-,-,-,-,-39.2,-
Cc1nn(-c2ccc(F)cc2)c(-n2cccc2)c1C(=O)N1CCN(c2ccccc2F)CC1,-,-,-,-,-,-
Cc1nn(-c2ccccc2)c(NC(=O)NS(=O)(=O)c2ccc(Cl)cc2)c1C#N,.,.,.,-,.,.
CCCCCC1NC(=O)NC1CCCCCC(=O)O (stereo not given),-,-,-,-,-,-
Cn1c(=O)cc2c3c(c(N4CCCCC4)ccc31)C(=O)c1ccccc1-2,-,-,-,-,-,-
COc1ccc(-c2cc(C(=O)N3CCc4c(cnc(C)c4CNC(=O)c4ccsc4)C3)[nH]n2)cc1,.,.,.,-,.,.
COc1ccc(C2OCC3(CO2)SC(=O)NC3=O)cc1 (stereo not given),-,-,-,-,-38,-
O=S(=O)(O)C1CCNCC1,-,-,-,.,-49.2,-
O=C(Cc1ccc(S(=O)(=O)N2CCCC2)s1)N1CCN(c2ccccc2)CC1,-,-,-,-,-,-
Cc1cc(C)c2c(CC(=O)N(Cc3ccc(Cl)cc3)Cc3ccco3)coc2c1,38,-,-,.,-,-
COC(=O)C1=C(C)N(Cc2ccco2)C(=O)N[C@H]1c1ccc(Br)cc1,-,-,-,.,-,-
COc1ccc(-c2nc(SCC(=O)NC(C)CCc3ccccc3)n[nH]2)cc1 (stereo not given),-,-,-,-,-33,-
Fc1ccccc1-c1nc(NCc2ccco2)c2ccccc2n1,-,-,-,-,-,-

# Bioassay records (PubChem)
